Source: PubChem
HPGD block: blocks human HPGD enzyme activity. P15428. purified HPGD, NADH fluorescence kinetic, PGE2 substrate. Potency, µM, without a hit: top-dose activity change, negative = inhibition, most hits filed as inhibitors. hit rate 4.3% among 150,000. AID 894; further: potency means the concentration at half of the fitted maximal effect; on the % scale 0 is the no-effect control and ±100 the full control effect
Target sequence (P15428 whole entry, looked up): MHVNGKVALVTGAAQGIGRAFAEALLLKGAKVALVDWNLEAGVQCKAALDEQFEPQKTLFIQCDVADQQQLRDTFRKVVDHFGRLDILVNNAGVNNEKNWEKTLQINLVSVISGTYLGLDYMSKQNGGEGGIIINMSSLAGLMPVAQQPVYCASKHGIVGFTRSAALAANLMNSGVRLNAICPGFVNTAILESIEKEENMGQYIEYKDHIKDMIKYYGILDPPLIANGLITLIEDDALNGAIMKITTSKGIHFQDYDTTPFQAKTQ
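NADH formation kinetics: reaction with 30 uM PGE2 and 1 mM NAD+ (final), 20 nM enzyme, Tris-HCl pH 8 with Tween 20, after 15 min compound preincubation at room temperature. Fluorescence change, last versus first of five reads.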
HTT ATP protect: protects HTT-Q103 PC12 cells, measured by ATP | PC12 HTT-Q103 induced, cytoprotection, ATP luminescence, 40 h | Potency, µM (series often up to 56.4 µM), for inactives: cytoprotection (ATP increase), most hits filed as activators | hit rate 0.14% among 230,000 | AID 1471; active means well fitted curve in the direction sought with a large enough effect; inconclusive means small, poorly fitted or top-dose-only effect, or another doubt; inactive means no such curve, though single readings can be large; an effect the other way counts as inactive or inconclusive; further: potency means the concentration at half of the fitted maximal effect; % of control where 0% means no effect; nearly all actives have a fitted effect of over 45% in size
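Readout: ATPlite luminescence (ATP level). Model: stable PC12, inducible Htt exon1 Q103-GFP. Inducer: tebufenozide, 100 nM final. Compounds: dose series. No G418 in medium.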
ALDH1A1 inh: blocks purified human ALDH1A1 activity. P00352. Purified ALDH1A1, NADH fluorescence, propionaldehyde substrate. Potency, µM (highest dose often 75.3 µM), inactives show top-dose activity, negative = inhibition, usual class: inhibitors. hit rate 7.3% among 220,000. AID 1030;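 further: potency means the concentration at half of the fitted maximal effect; plate controls were no enzyme wells and a reference inhibitor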
Target sequence (P00352 whole entry, looked up): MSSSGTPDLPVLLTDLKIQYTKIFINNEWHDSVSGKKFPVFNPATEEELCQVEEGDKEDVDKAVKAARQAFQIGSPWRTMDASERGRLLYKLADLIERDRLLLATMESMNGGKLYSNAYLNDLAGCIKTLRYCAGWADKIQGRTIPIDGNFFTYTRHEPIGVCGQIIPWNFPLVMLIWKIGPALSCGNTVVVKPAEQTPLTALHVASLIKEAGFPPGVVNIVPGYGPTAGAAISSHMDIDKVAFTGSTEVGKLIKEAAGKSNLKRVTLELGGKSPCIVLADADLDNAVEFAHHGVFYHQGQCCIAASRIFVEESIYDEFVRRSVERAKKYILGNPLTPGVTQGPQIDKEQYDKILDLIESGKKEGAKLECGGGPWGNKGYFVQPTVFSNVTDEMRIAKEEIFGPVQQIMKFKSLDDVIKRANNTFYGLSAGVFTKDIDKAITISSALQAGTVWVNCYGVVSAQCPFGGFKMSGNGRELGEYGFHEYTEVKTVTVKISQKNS
RGS12 GoLoco inh: RGS12 GoLoco-Gai1 interaction inhibition | P63096 | Gai1:RGS12 GoLoco peptide FP, rhodamine, 10 min | Potency, µM (titrated, usually from 61.6 µM), for the others: at the top dose activity, negative = inhibition, most hits filed as inhibitors | hit rate 0.44% among 230,000 | AID 880; active means well fitted inhibition curve with a large enough effect, not every such curve was filed as active; inactive means no such curve, though single readings can be large or run the other way; further: potency means the concentration at half of the fitted maximal effect; on the % scale 0 is the no-effect control and ±100 the full control effect; nearly all actives have a fitted effect of over 30% in size
HTT aggregate: mutant huntingtin aggregation inhibition | PC12 HttQ103-GFP aggregates, Acumen cytometry, 40 h | hit rate 1.1% among 220,000 | AID 1688 | Potency, µM (titrated, usually from 46.1 µM), for inactives: top-dose activity change, negative = inhibition, hits mostly inhibitors; active means well fitted curve in the direction sought with a large enough effect; inconclusive means small, poorly fitted or top-dose-only effect, or another doubt; inactive means no such curve, though single readings can be large; an effect the other way counts as inactive or inconclusive; further: potency means the concentration at half of the fitted maximal effect; on the % scale 0 is the no-effect control and ±100 the full control effect; nearly all actives have a fitted effect of over 60% in size
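Using laser scanning cytometry, GFP-positive aggregates were counted after lysis of PC12 cells induced with 100 nM tebufenozide to express HTT exon 1 Q103–GFP. Compounds were tested in titration.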
PNC inhibitor: perinucleolar compartment assembly inhibition. activity change (PNC), negative = inhibition, % at 10 µM. PC3M PTB-GFP, PNC prevalence imaging, 16 h; active compounds read low. hit rate 3.1% among 140,000;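 active means readout at or below -70, meaning at least 70% loss of cells showing the perinucleolar compartment, a nuclear body marking cancer cells; inconclusive means readout between -30 and a set limit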;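 further: plate controls were DMSO wells for no effect and camptothecin positive control wells for full effect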
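Read-out is percentage of cells bearing a perinucleolar compartment, from automated 20x imaging of fixed, Hoechst-stained PC3M PTB-GFP cells. Cells were seeded 4 h, then exposed 16 h to compound (23 nl of library stock) in duplicate plates.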
An asterisk follows results filed as active; ? = inconclusive; . = no result shown; [ ] = dose if it differs, or a comment. The list is not random: actives were taken first. Their share in the collection is about 11%. Unless noted, the call rests on the fitted dose curve; in most records, active means well fitted inhibition curve with a large enough effect (not every such curve was filed as active); inconclusive means small, poorly fitted or top-dose-only effect, or another doubt; inactive means no such curve, though single readings can be large or run the other way.

SMILES	HPGD block	HTT ATP protect	ALDH1A1 inh	RGS12 GoLoco inh	HTT aggregate	PNC inhibitor
O=S(=O)(c1ccccc1)N1CCC2(CCCN(Cc3nccs3)C2)CC1	-3%	10%	?	-2%	.	.
O=C(c1cc2cc(Br)ccc2oc1=O)N1CCCC1	20µM*	-9%	-5%	4%	-6%	-27
O=C(CN1C(=O)c2ccccc2C1=O)[C@@H](O)CN1C(=O)c2ccccc2C1=O	2%	3%[10 µM]	?	0%[14.2 µM]	.	.
CC1CCC/C(=N\NC(=S)NCc2ccccc2)C1 (stereo not drawn)	-13%	-3%	?	1%	?	9
O=C1CN2CCN(CC2)CC(=O)Nc2ccc(cc2)S(=O)(=O)c2ccc(cc2)NC(=O)CN2CCN(CC2)CC(=O)Nc2ccc(cc2)S(=O)(=O)c2ccc(cc2)N1	-14%	-14%[10 µM]	1.6µM*	36%[14.2 µM]	.	.
CC[C@@H]1/C=C(\C)C[C@H](C)C[C@H](OC)[C@H]2O[C@@](O)(C(=O)C(=O)N3CCCC[C@H]3C(=O)O[C@H](/C(C)=C/[C@@H]3CC[C@@H](O)[C@H](OC)C3)[C@H](C)[C@@H](O)CC1=O)[C@H](C)C[C@@H]2OC	.	-93%	-1%	-8%	.	.
CCN(CC)S(=O)(=O)c1cccc(C(=O)N/N=C/c2ccc(OC)c(O)c2)c1	-11%	21%[10 µM]	25µM*	9%	25%	-18
Cc1cnc(C(=O)Nc2ccc(N3CCOCC3)cc2)cn1	-9%	9%[10 µM]	?	4%	14%	-100*
CCCCCCCCCCn1c2c(c(=N)c3c1CCC3)CCC2	-3%	-108%	-3%	6%	1µM*	1
CCC(C(=O)O)C1OC(C(C)C(O)C(C)C(=O)C(CC)C2OC3(C=CC(O)C4(CCC(C)(C5CCC(O)(CC)C(C)O5)O4)O3)C(C)CC2C)C(C)CC1C (stereo not drawn)	.	-96%	.	.	1.8µM*	.
Cn1nc(C(C)(C)C)cc1C(=O)Nc1nc2c(s1)C(=O)CC(C)(C)C2	-11%	-15%[10 µM]	14µM*	-1%	2%	7
c1ccc(Cn2nc(-c3ccccc3)nc2-c2ccccc2)cc1	-9%	10%[10 µM]	?	1%	-2%	57
CC1CCCN(c2ccc(C(=O)Nc3nnc(C4CC4)s3)cc2[N+](=O)[O-])C1 (stereo not drawn)	-2%	14%[10 µM]	2.8µM*	-1%	-1%	?
CC1CCCCC1NC(=O)c1ccc2c(c1)[nH]c(=O)n2C1CCCC1 (stereo not drawn)	-10%	-19%	14µM*	7%	-4%	-8
CCO[C@@H]1OC(C(=O)N2CCN(Cc3ccccc3)CC2)=C[C@H](C2CC2)[C@H]1CCCO	.	1%[10 µM]	?	2%	4%[9.22 µM]	.
c1ccc(Cn2ncc3c(NCc4ccco4)ncnc32)cc1	.	-18%	?	.	-18%	-105*
Cc1ccc(-c2nnn(CC(=O)N(CCN3CCOCC3)C(C(=O)NC(C)(C)C)c3ccc(C)o3)n2)cc1 (stereo not drawn)	.	4%[10 µM]	.	9%	-11%[9.22 µM]	.
CC(=O)Nc1ccc(/C=N/NC(=O)c2cc3ccccc3nc2C)cc1	-23%	.	?	13%	-2%	?
O=c1cc(-c2ccccc2)nc(/C=C/c2ccccc2)[nH]1	.	2%[10 µM]	.	-7%	8%[9.22 µM]	.
CCN(CC(=O)NCc1cccs1)c1ccc(S(=O)(=O)N2CCCC2)cn1	.	-54%	2.5µM*	-6%	10%	.
Cc1ccc(S(=O)(=O)CCC(=O)O)cc1C	-2%	34%[1.9 µM]	8.9µM*	-4%	-11%	-27
CCOc1ccc(C(=O)NCc2ccccn2)cc1	-18%	-26%	8%	7%	1%	5
CN1CCN([C@@H](c2ccccc2)c2ccc(Cl)cc2)CC1	-3%	?	5%[20.9 µM]	5%[21.6 µM]	13%[20.6 µM]	.
CC(Sc1nc2cc([N+](=O)[O-])ccc2n1-c1ccc(F)cc1)C(=O)NCc1ccc2c(c1)OCO2 (stereo not drawn)	?	-13%[10 µM]	1.4µM*	31%	7%	-24
Cc1ccc(CNC(=O)CN2CCCC(C)C2)cc1 (stereo not drawn)	14µM*	-6%	-1%	-5%	7%[1.84 µM]	4
SMILES	HPGD block	HTT ATP protect	ALDH1A1 inh	RGS12 GoLoco inh	HTT aggregate	PNC inhibitor
c1ccc(-c2n[nH]c3c2CCC3)cc1	-13%	2%[0.074 µM]	9%	-7%	-15%	3
COc1ccc(CN2C(=O)CS(=O)CC2=O)cc1OC	-12%	-6%[10 µM]	8.9µM*	-5%	16%	-26
CC(=O)Nc1ccc(C2=NN(CC#N)C(=O)SC2)cc1	-5%	4%	0%	8%	10%	13
Oc1ccccc1C1Nc2cccc3cccc(c23)N1	?	-17%[10 µM]	24µM*	-6%	16%	60
N#Cc1c(NC(=O)c2cccc(S(=O)(=O)Nc3ccc(C(=O)O)cc3)c2)sc2c1CCCC2	.	-6%[10 µM]	.	30%	-3%[9.22 µM]	.
COc1ccc(C(CC(=O)NCc2ccccc2)Sc2n[nH]c(-c3ccc(Cl)cc3)n2)cc1 (stereo not drawn)	-13%	-32%[10 µM]	6%	9%	-22%	35
CC12C=C(/C=C/c3ccccc3)C(C)(C1)C(c1ccccc1)CC2=O (stereo not drawn)	.	6%[10 µM]	-8%[13.5 µM]	.	.	.
CC(=O)c1c(C)[nH]c(C(=O)OCC(=O)c2c(N)n(C)c(=O)n(C)c2=O)c1C	.	-7%	2%	28%	13%	.
O=C1c2ccccc2-c2ccc(N(Cc3ccc(Br)cc3)Cc3ccc(Br)cc3)cc21	-4%	-3%[10 µM]	1%[13.5 µM]	8%[14.2 µM]	.	.
COc1ccc(/C=C/C(=O)c2ccc(O)cc2)cc1	.	-1%[10 µM]	0%	0%	-10%[9.22 µM]	.
CC(=O)Nc1ccc(NC(=O)COc2ccc([N+](=O)[O-])cc2)cc1	.	0%	11µM*	8%	-3%	.
CCCC[C@H](O)c1ccccc1	.	-3%	.	.	1%	.
O=C(CSc1nnnn1-c1ccccc1)Nc1ccc(Cl)cn1	-3%	-8%[0.074 µM]	2.2µM*	15%	10%	?
O=C(Nc1ccccc1)Nc1cc(S(=O)(=O)N2CCOCC2)ccc1N1CCCC1	14µM*	-10%[10 µM]	?	-12%	-3%	6
COc1ccc(NC(=O)Cn2nnc(-c3ccccc3NC(=O)C3CC3)n2)cc1	.	-7%	0%	.	7%	-104*
O=C(CCCOc1ccc(Cl)cc1Cl)n1nnc2ccccc21	8.9µM*	0%[10 µM]	8%	-10%	-6%	?
CCOC(=O)c1nnn(-c2nonc2N)c1CSc1ccccc1	2%	9%	?	-4%	-8%	17
NNC(=O)c1n[nH]c(=O)c2ccccc12	.	-5%[10 µM]	.	5%	-14%[9.22 µM]	.
COC(=O)C1(CC(C)C)C=C2C(=C(c3ccccc3)C(=O)C2C)CN1 (stereo not drawn)	?	-69%	-11%	-4%	.	.
Cc1ccc(NC(=O)CN(C)C(=O)CSc2nc3ccccc3c(=O)n2Cc2ccco2)cc1	.	-27%	4%	.	-6%	-20
CCOC(=O)C1=C(Cc2ccc(OC)cc2)C(=O)c2ccccc2C1=O	32µM*	-26%	?	67%	?	-21
CCNc1nc(NCC)nc(SCCOc2ccc(C)cc2)n1	-15%	.	?	2%	-7%	-113*
O=C1Nc2ccc(Br)cc2C12NNc1ccccc1O2 (stereo not drawn)	.	-4%	9%	5%	22%	.
O=c1cc(-c2ccccc2O)oc2cc(O)cc(O)c12	-30%	4%[1.9 µM]	-14%	9%	.	.
